PubChem BioAssay (Tox21)
Unmarked numbers belong to inactive results. Calls of active or inactive are those of the source. The call rests on the fitted dose curve; in most records, active means well fitted curve in the direction sought with a large enough effect in the repeat runs; inconclusive means weak or mixed curves; inactive means flat fitted curve, though single readings scatter.

Experiment: qHTS assay to test for compound auto fluorescence at 460 nm (blue) in HepG2 cells (AID 720687)
Conditions: autofluorescence 405/460 nm, 1 h; series mostly up to 91.3 µM; fluorescence, % of fluorescent control: at the top concentration
From the text: U.S. Tox21 Program National Center for Advancing Translational Sciences [NCATS] NIH Chemical Genomics Center [NCGC] U.S. Environmental Protection Agency [EPA] National Institutes of Environmental Health Sciences [NIEHS] National Toxicology Program [NTP] U.S. Food and Drug Administration [FDA] Tox21 Assay Overview: Compound auto fluorescence often interferes with screening of the compound library against various biological targets and signaling pathways. Some of these compounds may have fluorophoric properties. Such properties may interfere with the assay outputs resulting in false positives and/or negatives. To decrease such complications and ensure the compound activities are relevant in terms of biological response, the Tox21 10K compound library was screened for auto fluorescence. From the fluorophores used as reporter signals in our screening assays, the auto fluorescence equivalencies of compounds against three fluorophores have been evaluated: Triamterene, Fluorescein and Rose Bengal sodium for blue, green and red fluorescence, respectively. The fluorescence intensities were measured using Excitation/Emission wavelengths at 405/460nm, 485/535nm and 540/590nm for blue, green and red labels, respectively. This assay includes the blue fluorescence data.
Tox21 Assay Protocol Summary: 2,000 HepG2 cells in 5 uL of culture medium (MEM containing 10% FBS) per well were dispensed into black wall/clear bottom 1536-well plates using a Multidrop Combi Dispenser (ThermoFisher Scientific, Waltham, MA). The assay plates were incubated overnight at 37 C to allow cell attachment to the well bottom, followed by the transfer of 23 nL compound or DMSO vehicle by a pintool work station (Kalypsys , San Diego, CA). After the assay plates were incubated for 1 hr at 37 C and 5% CO2, fluorescence intensities in the assay plates were measured by an Envision (PerkinElmer, Shelton, CT) plate reader using three labels for measuring blue, green and red fluorescence at […] 460, 535 and 590 nm respectively.
On the % scale 0 is the no-effect control and ±100 the full control effect.

Structure (SMILES)	fluorescence, % of fluorescent control	outcome
CCCCc1ccc2c(n1)[C@@H](c1ccc(OC)cc1C[C@H](C)C(=O)O)[C@H](C(=O)O)[C@H]2c1ccc2c(c1)OCO2	0.0607%	–
CC(C)CC(C)(N)C#N (stereo not given)	-0.0545% [at 95.7 µM]	–
CCN1C=CN(C)C1C (stereo not given)	0.15%	–
CC[N+](C)(CC)CCOC(=O)C1c2ccccc2Oc2ccccc21	-0.0993% [at 46 µM]	–
C[N+]12CCC(CC1)C(OC(=O)C(O)(c1ccccc1)c1ccccc1)C2 (stereo not given)	0.0552% [at 18.6 µM]	–
CC(C)NNC(=O)c1ccncc1	-0.0365% [at 46 µM]	–
C[N+]1(CC2COC(c3ccccc3)(c3ccccc3)O2)CCCCC1 (stereo not given)	-0.155% [at 46 µM]	–
CCOc1ccccc1OCC	0.0364%	–
CC[C@H]1OC(=O)[C@H](C)[C@@H](O[C@H]2C[C@@](C)(OC)[C@@H](O)[C@H](C)O2)[C@H](C)[C@@H](O[C@@H]2O[C@H](C)C[C@H](N(C)C)[C@H]2O)[C@](C)(OC)C[C@@H](C)C(=O)[C@H](C)[C@@H](O)[C@]1(C)O	–	inactive
O=C(O)c1cc(C(=O)O)cc(C(=O)O)c1	0.0216% [at 95.7 µM]	–
Cc1ncc(COP(=O)(O)O)c(C=O)c1O	0.236% [at 46 µM]	–
CC(=O)N[C@H]1[C@H]([C@H](O)[C@H](O)CO)OC(C(=O)O)=C[C@@H]1N=C(N)N	0.0605% [at 46 µM]	–
CCCC(C)C(=O)OCC (stereo not given)	0.0235%	–
CC1=C(C/C=C(\C)CCC[C@H](C)CCC[C@H](C)CCCC(C)C)C(=O)c2ccccc2C1=O	0.548% [at 46 µM]	–
CCC(C(=O)NC(=O)NC(C)=O)c1ccccc1 (stereo not given)	0.0063% [at 46 µM]	–
CCCCS(=O)(=O)N[C@@H](Cc1ccc(OCCCCC2CCNCC2)cc1)C(=O)O	0.0035% [at 46 µM]	–
CCCCCC(C)N (stereo not given)	0.099% [at 46 µM]	–
COC(=O)Nc1ccc(Cl)c(Cl)c1	-0.0004%	–
O=CN(CCO)CCO	0.0684%	–
CC(C)(C#N)Nc1nc(Cl)nc(NC2CC2)n1	0.0023%	–

Structure (SMILES)	fluorescence, % of fluorescent control	outcome
NCCCC[C@H](N[C@@H](CCc1ccccc1)C(=O)O)C(=O)N1CCC[C@H]1C(=O)O	0.0286% [at 18.6 µM]	–
CC(=O)OCC(=O)[C@@]1(O)[C@H](C)C[C@H]2[C@@H]3CCC4=CC(=O)C=C[C@]4(C)[C@@]3(F)[C@@H](O)C[C@@]21C	–	inactive
C1CCC2(CCCCO2)OC1	-0.321%	–
CC(C)(C)C(=O)c1ccccc1	-0.007%	–
C=CC(C)(CCC=C(C)C)OC(=O)CC (stereo not given)	0.0429%	–
Cc1ccccc1N=C(N)N=C(N)N	-0.355%	–
O=C(c1ccccc1O)c1ccccc1O	-0.1%	–
Cc1nc2ccc(CN(C)c3ccc(C(=O)N[C@@H](CCC(=O)O)C(=O)O)s3)cc2c(=O)[nH]1	–	inactive
CC(C)[C@H]1CC[C@@H](C)CC1=O	0.0377%	–
CC(=O)O[C@@]12CO[C@@H]1C[C@H](O)[C@@]1(C)C(=O)[C@H](O)C3=C(C)[C@@H](OC(=O)[C@H](O)[C@@H](NC(=O)OC(C)(C)C)c4ccccc4)C[C@@](O)([C@@H](OC(=O)c4ccccc4)[C@H]21)C3(C)C	–	inactive
CC(=O)Oc1cccc(C)c1	-0.0057% [at 46 µM]	–
CO[C@@]1(NC(=O)CSC[C@@H](N)C(=O)O)C(=O)N2C(C(=O)O)=C(CSc3nnnn3C)CS[C@@H]21	0.507% [at 46 µM]	–
NO	-0.0716% [at 95.7 µM]	–
CC(C)C[C@@H](N)C(=O)O	-0.0085% [at 46 µM]	–
Cc1cccc(C)c1NC(=O)CC12CCCN1CCC2	-0.0045% [at 46 µM]	–
CC(C)(N)C#N	-0.0125% [at 95.7 µM]	–
O=C1CCCCCCCCCCCCCCO1	0.0497%	–
C=COC(=O)C(C)(CC)CCC(C)C (stereo not given)	-0.14%	–
CC(C)(C)C(=O)Oc1ccc(S(=O)(=O)Nc2ccccc2C(=O)NCC(=O)O)cc1	-0.143% [at 46 µM]	–
CCCCCCCCCC[N+](C)(C)[O-]	0.0484%	–
